# TRPV1 ag: HTS Assay for Compounds that Act as Agonists of the Vanilloid Receptor 1; Transient receptor potential cation channel subfamily V member 1 (Homo sapiens), Q8NER1; TRPV1-expressing cells, Fluo-8 calcium influx, agonist mode; activation, % at 8.33 µM; 320,000 compounds, 0.19% hits; in the data active means activation above about 80%; inconclusive means between about 30% and that limit; further: 0% is about no effect
#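 TRPV1-expressing cells were cultured overnight at 35.5C and loaded with Fluo-8 calcium dye for 40 to 90 min at room temperature. After a 10 s baseline, compound was added and calcium influx was read kinetically for 3 min (ex 480/em 520 nm).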
# KCNH2 3.1 block: qHTS for Inhibitors of KCHN2 3.1: Mutant qHTS; Potassium voltage-gated channel subfamily H member 2, brain isoform KCNH2 3.1 (human); activity change, % (tested at about 1.8 µM); 340,000 compounds, 0.95% hits; AID 720553, 2013; U2OS KCNH2 3.1, thallium flux FluxOr; active compounds read low;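 active means maximum activity change below -70%; inconclusive means maximum activity change from -70% to -50%; inactive means maximum activity change above -50%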;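 further: thallium influx rate constant from kinetic fluorescence after stimulation buffer; on the % scale 0 is the no-effect control and ±100 the full control effect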
#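 FluxOr-based Tl+ influx in U2OS cells transduced with KCNH2 3.1 virus; rate constants normalized to DMSO controls.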
# KCNH2 WT inh: qHTS for Inhibitors of KCHN2 3.1: Wildtype qHTS; Voltage-gated inwardly rectifying potassium channel KCNH2 (Homo sapiens), Q12809; U2OS, BacMam KCNH2, thallium flux FluxOr; active compounds read low; activity change, % at 1.84 µM; 340,000 compounds, 0.37% hits; AID 720551, 2013;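 active means maximum activity change below -70%; inconclusive means maximum activity change between -70% and -50%; inactive means maximum activity change above -50%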; further: on the % scale 0 is the no-effect control and ±100 the full control effect
#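 U2OS cells transduced with wild-type KCNH2 virus are loaded with FluxOr dye for 45 min, and thallium flux is measured in kinetic reads before and after stimulation buffer. Rate constants are normalized to DMSO controls.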
# p53 reactivation: qHTS assay for re-activators of p53 using a Luc reporter. H1299 p53-A138V BP100-luciferase reporter, luminescence, 24 h. Potency, µM (doses to about 92.2 µM), without a hit: top-dose activity change, positive = activation, hits mostly activators. 320,000 compounds, 0.063% hits; active means well fitted activation curve with a large enough effect; inconclusive means small, poorly fitted or top-dose-only effect; inactive means no such curve, though single readings can be large or run the other way; further: potency means the concentration at half of the fitted maximal effect; % of control where 0% means no effect; nearly all actives have a fitted effect of over 45% in size
#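 H1299 (p53-null), stable ts p53-A138V + BP100-Luc; 1000 cells/well, Opti-MEM/10% FBS; cpd 4 pt, 1:5; 24 h, 37 deg C, 5% CO2; detection reagent 10 min RT; luminescence.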
# TRPV1 PAM: HTS Assay for Compounds that Act as Potentiators of the Vanilloid Receptor 1 | potentiation, % at 8.33 µM | 320,000 compounds, 0.02% hits | TRPV1-expressing cells, Fluo-8 calcium influx, capsaicin EC20 potentiation | AID 540277, 2011; in the data active means potentiation above about 80%; inconclusive means between about 30% and that limit; further: 0% is about no effect
#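 TRPV1-expressing cells were cultured overnight at 35.5C and loaded with Fluo-8 calcium dye for 40 to 90 min at room temperature. After a 10 s baseline, compound was added and calcium influx was read kinetically for 3 min (ex 480/em 520 nm).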
# ClpP mod: qHTS Assay for Activators of ClpP; Potency, µM (doses to about 57.5 µM), without a hit: at the top dose activity change, negative = active; purified B. subtilis ClpP, FRET peptide cleavage, 20 min; ATP-dependent Clp protease proteolytic subunit (Bacillus subtilis (strain 168)), P80244; 340,000 compounds, 1.9% hits; active means well fitted falling curve with a large enough effect; inconclusive means small, poorly fitted or top-dose-only effect; inactive means no such curve, though single readings can be large or run the other way; further: potency means the concentration at half of the fitted maximal effect; the source files actives as falling curves though it sought activators and does not explain the sign; nearly all actives have a fitted effect of over 65% in size
# Target sequence (P80244 whole entry, looked up): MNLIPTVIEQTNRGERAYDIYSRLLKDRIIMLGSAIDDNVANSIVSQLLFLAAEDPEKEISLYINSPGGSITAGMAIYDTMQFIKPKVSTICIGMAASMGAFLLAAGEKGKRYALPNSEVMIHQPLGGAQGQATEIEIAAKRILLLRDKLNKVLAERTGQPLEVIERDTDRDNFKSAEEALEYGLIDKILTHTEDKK
#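 FRET quenching reversal measured ClpP activation: 10 microg/mL B. subtilis ClpP at pH 8 with the FRET-FV decapeptide, read at 430 nm after 320 nm excitation. The 20-min minus 0-min signal was scaled between DMSO/no-enzyme wells and ADEP (5.8 microM final).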
# * hit, by the source's call; ? = inconclusive; / = no result given. Rows were chosen to be rich in hits. Some 2.6% of all compounds tested hit in one or more screens of this group.
SMILES,TRPV1 ag,KCNH2 3.1 block,KCNH2 WT inh,p53 reactivation,TRPV1 PAM,ClpP mod
Cc1cc(C)nc(Sc2ncnc3sc4c(c23)CCC4)n1,0,-14,-1,-3%,-4,13µM*
Cc1ccc(S(=O)(=O)Nc2ccc3cc([N+](=O)[O-])ccc3c2[N+](=O)[O-])cc1,/,-25,-1,/,/,/
Cc1ccc2oc(-c3cc(NC(=O)c4ccco4)ccc3Cl)nc2c1,/,/,/,/,/,-24%
CCOc1ccc(NC(=O)CN2CCN(CC(=O)Nc3ccc(F)c(F)c3)CC2)cc1,4,-93*,-117*,-3%,4,3%
Cc1ccccc1CNC(=O)c1ccc(CSc2nc3cccnc3n2Cc2ccccc2)cc1,/,/,/,/,/,5%
CCN(CC)c1cc2c(cc1F)c(=O)c(S(=O)(=O)c1ccccc1)cn2Cc1ccccc1,/,/,/,/,/,22µM*
COc1ccc(OCC(=O)OCC(=O)NCc2ccco2)cc1,0,-5,-5,1%,1,28µM*
Cn1c(=O)c2c(-c3ccccc3Cl)n(Cc3ccc(Cl)cc3)cc2n(C)c1=O,/,/,/,/,/,25µM*
C=CCNc1nc(NCCOC)c2sc(-c3ccccc3)cc2n1,/,/,/,/,/,-23%
O=C(NCC(c1ccco1)N1CCc2ccccc2C1)c1ccc(Br)cc1 (stereo not drawn),20,-12,-3,3%,-15,25µM*
CCOc1ccccc1C1NC(c2ccc3c(c2)OCO3)=CC(c2ccccc2O)N1 (stereo not drawn),/,/,/,/,/,-11%
Cc1ccc(C)c(NC(=O)/C(C#N)=C/c2ccc(C(C)C)cc2)c1,/,/,/,/,/,-2%
O=C(Nc1ccc(S(=O)(=O)N2CCOCC2)cc1)c1ccc(S(=O)(=O)N2CCOCC2)cc1,?,-1,7,8%,-7,/
CC(C)c1ccc(-n2nnnc2SCc2nc(N)nc(N)n2)cc1,/,/,/,/,/,-3%
CC1CCc2c(sc(NC(=O)COc3ccccc3C(C)(C)C)c2C#N)C1 (stereo not drawn),/,/,/,/,/,1%
Cc1ccc(CC2CC(=O)N(c3ccc(C)cc3)C2=O)cc1 (stereo not drawn),7,4,-3,-3%,-1,0%
C=C1C=C(C(F)(F)F)n2ncc(C(=O)NCc3ccc(F)cc3)c2N1,/,/,/,/,/,-3%
COc1cc2nc(CC(O)c3nc4cc(OC)c(OC)cc4[nH]3)[nH]c2cc1OC (stereo not drawn),/,/,/,/,/,-11%
Cc1ccc(-c2ccc(CCC(=O)O)n2CC2CCCO2)cc1 (stereo not drawn),2,8,2,-2%,-8,25µM*
COCCNc1nc(Oc2ccc(NC(C)=O)cc2)c2sc(-c3ccccc3)cc2n1,/,/,/,/,/,32µM*
CCN(CC)c1ccc(C(=O)OCc2cc(=O)oc3cc(O)ccc23)cc1,11,-9,-5,2%,-8,32µM*
Cc1cc(C(=O)N/N=C/c2cccc(OC(=O)c3cccc(Br)c3)c2)n[nH]1,1,-191*,-151*,1%,27,0%
O=C(Cc1ccc(OCCC2CCCCC2)cc1)NO,/,/,/,/,/,-4%
COc1ccc(CCNC(=O)C2CC(=O)N(C3CCCCCCC3)C2)cc1OC (stereo not drawn),1,-201*,-20,-1%,1,0%
O=C(OCC(=O)N1CCc2ccccc21)c1ccc[nH]c1=O,-5,9,-4,-2%,-7,28µM*
SMILES,TRPV1 ag,KCNH2 3.1 block,KCNH2 WT inh,p53 reactivation,TRPV1 PAM,ClpP mod
O=C(C[C@H]1C[C@@H]2c3cc(NC(=O)Nc4ccccc4)ccc3O[C@@H]2[C@@H](CO)O1)NCC1CC1,/,-28,-10,/,/,3%
CSc1ccc(/C=N/NC(=O)c2cc(O)cc(O)c2)cc1,-2,-5,-2,?,-22,-11%
CC(C)C(NS(=O)(=O)c1ccccc1)C(=O)OCc1cc([N+](=O)[O-])cc2c1OCOC2 (stereo not drawn),8,13,26,4%,-5,32µM*
CN(C)CCC(=O)N1C/C(=C/c2ccccc2)C(=O)/C(=C\c2ccccc2)C1,/,-72*,47,/,/,35µM*
CCOC(=O)c1cn(CC)c2cc(N3CCOCC3)c(F)cc2c1=O,-2,5,4,-2%,-36,32µM*
O=C(NCC(c1ccco1)N1CCCC1)c1ccc(Cl)c(S(=O)(=O)N2CCc3ccccc32)c1 (stereo not drawn),1,-77*,-20,-4%,5,-4%
Cc1ccc(NC(=O)CCN2CCN(C/C=C/c3ccccc3)CC2)cc1,0,-86*,-96*,-4%,12,0%
CC(C)(C)c1ccc(NC(=O)N2CCCN(c3ccc([N+](=O)[O-])cn3)CC2)cc1,92*,-15,0,5%,-16,/
COc1cccc(N2CCN(C(=O)Cn3nc(C)n4c(cc5c(OC)cccc54)c3=O)CC2)c1,/,/,/,/,/,-1%
CCC1=NN2C(=N)/C(=C/c3cc(C)n(Cc4ccccc4)c3C)C(=O)N=C2S1,/,2,4,1%,/,25µM*
CC1=C(C(=O)Nc2ccc(C)cn2)C(c2cnn(C)c2)C2=C(CCCC2=O)N1 (stereo not drawn),2,-12,-9,-3%,9,6.3µM*
COc1ccc(Cn2c(N)c(S(=O)(=O)c3cccs3)c3nc4ccccc4nc32)cc1,8,27,-4,-6%,-10,8.9µM*
COc1ccc(-c2nc(SCC(=O)NCCc3ccc(OC)c(OC)c3)n[nH]2)cc1,/,/,/,/,/,-1%
O=C(Cn1c(NCCCO)nc2ccccc21)c1ccc([N+](=O)[O-])cc1,0,-73*,-14,-19%,-15,-1%
CSc1nc2n(n1)C(c1ccccn1)C1=C(CC(C)(C)CC1=O)N2 (stereo not drawn),3,2,-2,12%,-6,25µM*
CCN(C(=O)CSc1nc2cc(C(=O)OC)ccc2c(=O)n1Cc1ccco1)c1cccc(C)c1,-5,-43,-9,-8%,?,32µM*
CC1(C)CC(=O)C2=C(C1)Nc1nc(SCCN3CCOCC3)[nH]c(=O)c1C2c1cccs1 (stereo not drawn),2,-4,3,-4%,-23,32µM*
Cc1cc(NC(=O)NCc2ccccc2)c(=O)n(Cc2ccc(F)cc2)c1,20,1,-2,2%,6,/
CCOC(=O)c1c(NC(=O)c2cc3n(n2)C(C(F)(F)F)CC(c2cccs2)N3)sc(C)c1C (stereo not drawn),1,-78*,-4,2%,20,0%

# High-throughput results as filed in PubChem BioAssay.
